Test results taken from the supplement of paper PMC10338343.
± gives the standard deviation.

test system: MILI (PIWIL2) piRISC loaded with piRNA #1 (26 nt); assay: pre-steady-state target cleavage rate (min^-1); guide: piRNA #1 5'p-UGAGGUAGUAGGUUGUAUAGUAUCCA; MIWI and MILI are mouse PIWI proteins and EfPiwi is from a freshwater sponge; tags in brackets are library labels; higher = faster piRNA-guided slicing of the target; conditions: auxiliary factor: 500 nM mouse GTSF1
Outline: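 In HEPES–potassium acetate buffer at 33 °C, […] transcribed, DNA-blocked target RNA library was mixed with 1 nM active affinity-purified piRISC carrying one synthetic guide, with or without 500 nM GTSF1 partner protein, for 0–8 or 0–960 min. Uncleaved targets were sequenced and normalised to depth and to weakly complementary targets; three trials were pooled and k3 was capped at 0.0001 min^-1. The pre-steady-state cleavage rate followed from a burst-and-steady-state fit.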
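Further: 1 nM active piRISC with 0.1 nM target library at 33 °C single turnover.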

Sequence	pre-steady-state target cleavage rate
GGAGACCUAUGAAUACAUGCUACUACCUCA	0.00268 ± 0.0026
GGAGUGGAAACUAUACAACCUACUAGCUCA	0.0453 ± 0.013
GGAGACCUAACUAUUCUACCUACUACCUCA	0.104 ± 0.021
GGAGACCUAUGUAUACAUCCUACUACCACA	0.163 ± 0.017
GGAGACCUUACUAUCAACCUACUACCUCA	0.0728 ± 0.0079
GGAGACCUAUGUAUACAACCUCACUACCUCA	0.00401 ± 0.0027
GGAGACCUAACUAUACAACGUACAACCUCA	0.0148 ± 0.005
GGAGACCUUACUAUAUCAACCUACUACCUCA	0.0609 ± 0.0086
GGAGACCUAUGAUAUGUUCCUACUACCCCA	< 0.0001
GGAGACCAUACUAUACAUGGUACUACCUCA	0.00626 ± 0.0026
GGAGACCUAUGUAUACAACCUACUACCUGCA	0.0635 ± 0.011
GGAGACCUAUGAAUACUACCUACUACGUCA	0.00344 ± 0.0026
GGAGACCUAACUAUUCAAGCUACUACCUCA	0.217 ± 0.027
GGAGACCUAUGAAUACAACCUACUACCGUCA	0.00898 ± 0.0024
GGAGACCUAUGAUAUGUACCUACACCUCA	< 0.0001
GGAGUGGAAACUAUACAACCUACAACCUCA	0.0962 ± 0.023
GGAGACCUAUGUAUAGUACCUACUACCUCA	0.013 ± 0.0027
